Experimental findings from PubChem BioAssay (Tox21) are described below.

Assay [1] can be described thus: qHTS assay to identify small molecule HDAC inhibitors (AID 1259364).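 Note: wild-type HCT-116 cells with endogenous class I/II HDAC activity; top concentration of the series differs between compounds; nearly all actives have a fitted effect of over 45% in size.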 In outline: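 Cells (HCT-116, wild type) are seeded at 1,500 per well, incubated overnight, treated with compound in DMSO for 2 hr, then developed with HDAC-Glo I/II reagent for 30 min at room temperature.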
In general terms: qHTS replaces the single test concentration by a dilution series.

Assay [2] is described as follows: qHTS assay to identify small molecule HDAC inhibitors - cell viability counter screen (AID 1259365). Note: series mostly up to about 92 µM; nearly all actives have a fitted effect of over 50% in size. The procedure, abridged:
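To flag cytotoxic hits, 1,500 wild-type HCT-116 cells per well, plated the day before, receive test compounds for 2hr at 37 C before CellTiter-Glo reagent and a luminescence read.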

Assay [3] can be described thus: qHTS assay to identify small molecule agonists of the sonic hedgehog signaling (Shh) pathway - cell viability counter screen (AID 1259366). Note: nearly all actives have a fitted effect of over 50% in size. Note: potency is the fitted concentration of half-maximal effect. In outline:
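Fluorescence from CellTiter-Fluor reports live cells in this counter screen. NIH/3T3-derived Gli1-Luc reporter cells receive test compounds for 24hr at 37C; reagent goes in at 23hr.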

The nature of assay [4]: qHTS assay to identify small molecule antagonists of the sonic hedgehog signaling (Shh) pathway - cell viability counter screen (AID 1259367). Note: nearly all actives have a fitted effect of over 55% in size. Note: potency is the fitted concentration of half-maximal effect. The procedure, abridged:
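Conditioned medium drove Shh signaling in 3T3 Gli1-Luc cells exposed to compounds at 37C and 5% CO2. Viability was determined from CellTiter-Fluor fluorescence, with reagent incubated 1 hr after 23 hr of treatment.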

Assay [5] is described as follows: qHTS assay to identify small molecule agonists of the sonic hedgehog signaling (Shh) pathway (AID 1259368; calls by dose curve;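 note: NIH/3T3-derived 3T3Gli1-Luc cells carrying a stable Gli1-driven firefly luciferase reporter; series mostly up to about 92 µM; nearly all actives have a fitted effect of over 15% in size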). The procedure, abridged: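 Cells of a mouse NIH/3T3 clone stably expressing luciferase under the Gli1 transcriptional response element are exposed to test chemicals for 24 hr at 37 C. Pathway activation is detected as a rise in luminescence.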
Assay [6] is described as follows: qHTS assay to identify small molecule antagonists of the sonic hedgehog signaling (Shh) pathway (AID 1259369; calls by dose curve; note: nearly all actives have a fitted effect of over 45% in size; note: potency is the fitted concentration of half-maximal effect). The procedure, abridged:
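Cells are plated and held 4hr at 37 C, compounds (DMSO) are pinned in, conditioned medium is added to stimulate the pathway, and after 24hr luciferase reagent is added for 30min before luminescence is read.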

Assay [7] deals with Estrogen receptor beta (Homo sapiens) (UniProt Q92731). In words: qHTS assay to identify small molecule agonists of the estrogen receptor beta (ER-beta) signaling pathway (AID 1259377; active = well fitted activation curve with a large enough effect in the signal ratio in the repeat runs, not every such curve was filed as active; the % refers to the signal ratio). In outline:
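Screening used GripTite ER-beta-UAS-bla cells held in 2% charcoal-stripped FBS medium. After overnight (16 hr) compound incubation at 37C, beta-lactamase activity was detected with a FRET substrate by fluorescence.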

Structures are written as SMILES. Results filed as inconclusive are left out. Calls of active or inactive are those of the source. Unless noted, calls come from the whole dose curve; as a rule, active = well fitted curve in the direction sought with a large enough effect in the repeat runs; inconclusive = weak or mixed curves; inactive = no such curve, though single readings can be large; an effect the other way counts as inactive or inconclusive.

Estrogen receptor beta (Homo sapiens), sequence (Q92731 whole entry, looked up): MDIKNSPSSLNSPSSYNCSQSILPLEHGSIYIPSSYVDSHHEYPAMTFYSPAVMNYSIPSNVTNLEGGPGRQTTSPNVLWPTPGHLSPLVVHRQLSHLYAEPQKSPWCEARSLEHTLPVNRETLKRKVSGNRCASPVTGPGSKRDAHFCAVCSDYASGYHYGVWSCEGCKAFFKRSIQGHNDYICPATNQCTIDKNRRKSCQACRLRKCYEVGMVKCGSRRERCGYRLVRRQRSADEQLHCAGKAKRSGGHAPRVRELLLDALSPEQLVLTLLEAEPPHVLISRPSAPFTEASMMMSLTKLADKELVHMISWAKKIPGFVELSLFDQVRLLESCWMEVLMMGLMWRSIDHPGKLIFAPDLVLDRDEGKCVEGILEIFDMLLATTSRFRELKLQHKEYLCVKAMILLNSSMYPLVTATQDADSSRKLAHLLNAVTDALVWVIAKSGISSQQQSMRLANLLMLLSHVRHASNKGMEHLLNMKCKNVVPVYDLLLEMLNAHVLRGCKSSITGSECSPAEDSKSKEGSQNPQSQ

For `Cc1c(-c2ccc(O)cc2)n(Cc2ccc(OCCN3CCCCCC3)cc2)c2ccc(O)cc12`, the Potency result in assay [1], in assay [2] and in assay [5] was “inactive” throughout. For the same compound, the results for the Potency in assay [3], in assay [4] and in assay [6] were 13.3 µM (active), 26.6 µM (active) and 11.9 µM (active), respectively.
As to `O=C1Nc2ccc(Cl)cc2[C@@](C#CC2CC2)(C(F)(F)F)O1`, the Potency result in assay [1], in assay [2], in assay [3], in assay [4], in assay [5] and in assay [7] was “inactive” each time.
`CNCC[C@H](Oc1cccc2ccccc12)c1cccs1`: the Potency entry in assay [1], in assay [2] and in assay [5] was “inactive” in each case. The Potency in assay [3] was 26.6 µM (active); in assay [4], 33.5 µM (active); in assay [6], 2.37 µM (active).
In the case of `CC[N+](CC)(CC)Cc1ccccc1`, the Potency entry in assay [1], in assay [2], in assay [3], in assay [4], in assay [5] and in assay [6] was “inactive” throughout. Also, in assay [7], the Potency result was “inactive”.
